# Laboratory results taken from ChEMBL document CHEMBL1157539, “Thousands of chemical starting points for antimalarial lead identification” (Nature, 2010).
# Columns and labels:
# Format in all cases: functional
# Plasmodium falciparum [1] = assay: GSK_TCMDC: Inhibition of Plasmodium falciparum 3D7 in whole red blood cells, using parasite LDH activity as an index of growth. Test compounds present at 2uM
# Plasmodium falciparum [2] = assay: GSK_TCMDC: Inhibition of Plasmodium falciparum Dd2 in whole red blood cells, using parasite LDH activity as an index of growth. Test compounds present at 2uM
# HepG2 = assay: GSK_TCMDC: Percent inhibition of human HepG2 cell line. Test compounds present at 10uM.
SMILES,Inhibition (Plasmodium falciparum [1]),Inhibition (Plasmodium falciparum [2]),Inhibition (HepG2)
COc1ccc(-c2ccc(NC(=O)c3ccc(C#N)cc3)cc2)cc1CNC(C)C.O=C(O)C(F)(F)F,100%,38%,19%
O=C(Nc1ccc(C(F)(F)F)cc1)c1ccc(S(=O)(=O)NC2CCN(Cc3ccccc3)C2)cc1.O=C(O)C(F)(F)F (stereo not given),100%,5%,42%
Nc1n[nH]c(-c2ccccc2Nc2ccnc3cc(-c4nccs4)ccc23)n1,100%,94%,98%
CC(=O)Nc1ccc(OCCN(Cc2ccccc2C(F)(F)F)c2ccc(C#N)c(C(F)(F)F)c2)cc1,100%,81%,8%
CN1CCN(CCCNCc2ccc(Nc3nccc(Nc4ccc(Oc5ccccc5)cc4)n3)cc2)CC1,100%,9%,17%
COc1cc(CNc2ncc(-c3ccsc3)c(-c3nccs3)n2)cc(OC)c1,86%,82%,3%
NCC1CCCN1Cc1ccc(-c2ccc(-c3nc4ccccc4[nH]3)s2)cc1.O=C(O)C(F)(F)F (stereo not given),98%,97%,17%
CCN(CC)CCN(CCN(CC)CC)c1ccc(-c2nc3cc(Cl)c(Cl)cc3[nH]2)cc1,100%,97%,9%
Cc1cc(C)n(-c2nc(Nc3cccc(C(F)(F)F)c3)nc(-n3nc(C)cc3C)n2)n1,99%,88%,0%
C(=C(c1cccs1)c1cccs1)c1ccc(CNC2CCN(Cc3ccccc3)CC2)cc1.Cl,98%,21%,40%
